# Experimental data taken from PubChem BioAssay AID651916 (Vanderbilt Specialized Chemistry Center, 2012).
# The source made the active and inactive calls. The rule behind the calls is not given here.
# Biological target: Histone deacetylase 3 (Homo sapiens) (UniProt O15379)
# Experiment: HDAC3 deacetylase inhibition, profiling panel, selectivity assay for E-cadherin restoration project, biochemical, human (AID 651916)
# Sequence of Histone deacetylase 3 (Homo sapiens) (O15379 whole entry, looked up): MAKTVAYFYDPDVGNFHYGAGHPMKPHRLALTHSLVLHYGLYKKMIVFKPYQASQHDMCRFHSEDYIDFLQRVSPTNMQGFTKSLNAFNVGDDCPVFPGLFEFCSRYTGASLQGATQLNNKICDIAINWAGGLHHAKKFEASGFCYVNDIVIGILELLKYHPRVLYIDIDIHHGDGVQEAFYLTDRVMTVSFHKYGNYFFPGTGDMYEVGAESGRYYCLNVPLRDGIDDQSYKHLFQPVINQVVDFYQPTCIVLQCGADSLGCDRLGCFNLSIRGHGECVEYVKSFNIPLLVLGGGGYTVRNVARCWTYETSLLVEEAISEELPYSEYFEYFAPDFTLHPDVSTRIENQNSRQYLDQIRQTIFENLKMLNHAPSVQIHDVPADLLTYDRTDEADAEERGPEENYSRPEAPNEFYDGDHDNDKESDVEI
structure (smiles),measurement,value
O=C(NCCCNC(=O)c1ccc[nH]c1=O)c1cc(-c2ccccc2)on1,outcome,inactive
